Screening results as filed in PubChem BioAssay.
Sampled rows, rich in hits. Any-hit rate of the full collection: about 1.2%.
KCNH2 3.1 inh – qHTS for Inhibitors of KCHN2 3.1: Mutant qHTS. Potassium voltage-gated channel subfamily H member 2, brain isoform KCNH2 3.1 (human). U2OS KCNH2 3.1, thallium flux FluxOr; stronger effect = lower value. activity change, % (tested at about 1.8 µM). 340,000 tested, 0.95% active;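 active = maximum activity change below -70%; inconclusive = maximum activity change from -70% to -50%; inactive = maximum activity change above -50%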;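 also: thallium influx rate constant from kinetic fluorescence after stimulation buffer; % is scaled to controls: 0 for no effect and ±100 for the full control effect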
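U2OS cells transduced with KCNH2 3.1 mutant virus (1.77 x 10^8 /mL, 4 h), plated overnight at 37 C, loaded 45 min with FluxOr dye plus Red40 quencher. Thallium flux rate constant from kinetic reads after stimulation buffer, normalised to controls.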
Tb PFK inh – qHTS Assay to Find Inhibitors of T. brucei phosphofructokinase; ATP-dependent 6-phosphofructokinase (Trypanosoma brucei brucei), O15648; T. brucei PFK, ADP-Glo luminescence; Potency, µM (top dose mostly 57.5 µM), inactives show at the top dose activity, negative = inhibition, usual class: inhibitors; 330,000 tested, 0.17% active; AID 485367, 2010; active = well fitted inhibition curve with a large enough effect; inconclusive = small, poorly fitted or top-dose-only effect, or effect the other way;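 also: potency is read from the fitted curve at half-maximal effect; 0% = uninhibited 1x PFK enzyme wells and -100% = no-enzyme wells; nearly all actives have a fitted effect of over 60% in size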
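Luminescent ADP detection (ADP-Glo, two-step: ATP depletion then ADP-to-ATP conversion for luciferase) reported PFK activity after 45 min room-temperature reaction of 1.25 nM enzyme with 0.5 mM F6P and 0.1 mM ATP at pH 8.0.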
KCNH2 WT inh – qHTS for Inhibitors of KCHN2 3.1: Wildtype qHTS; activity change, % at 1.84 µM; AID 720551, 2013; Voltage-gated inwardly rectifying potassium channel KCNH2 (Homo sapiens), Q12809; 340,000 tested, 0.37% active; U2OS, BacMam KCNH2, thallium flux FluxOr; stronger effect = lower value;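 active = maximum activity change below -70%; inconclusive = maximum activity change between -70% and -50%; inactive = maximum activity change above -50%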; also: % is scaled to controls: 0 for no effect and ±100 for the full control effect
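U2OS cells transduced with wild-type KCNH2 virus are loaded with FluxOr dye for 45 min, and thallium flux is measured in kinetic reads before and after stimulation buffer. Rate constants are normalized to DMSO controls.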
TSG101-PTAP inh – qHTS Assay for Iinhibitors of HIV-1 Budding by Blocking the Interaction of PTAP/TSG101 | Tumor susceptibility gene 101 protein (Homo sapiens), Q99816 | Fluorescence polarization, FITC-PTAP peptide / Tsg101 binding | Potency, µM (doses to about 115 µM), for inactives: at the highest dose activity change, negative = inhibition, hits mostly inhibitors | 340,000 tested, under 10 active | AID 493005, 2010; active = well fitted inhibition curve with a large enough effect in the main read-out, with a control signal flat, not every such curve was filed as active; inconclusive = small, poorly fitted or top-dose-only effect, or effect the other way, or a change in a side signal; inactive = no such curve, though single readings can be large or run the other way; also: potency is read from the fitted curve at half-maximal effect; % of control where 0% means no effect
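Steps: Tsg101 binding domain dispensed (10 uM final), compounds pinned in DMSO, FITC-labeled PTAP-motif peptide added (50 nM final); after 20 min binding at room temperature, polarization measured.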
The depositor's hits bear a star; i = inactive; ? = inconclusive; nt = no result given; [ ] = remark or other dose.

SMILES | KCNH2 3.1 inh | Tb PFK inh | KCNH2 WT inh | TSG101-PTAP inh
c1ccc(CCCNc2ncccn2)cc1 | -97* | -11% | -10 | -2%
COc1ccccc1CN1CC(C(=O)NCCC2=CCCCC2)CCC1=O (stereo not drawn) | -15 | -2% | -4 | -3%
COc1ccccc1CNC(=O)CCC(=O)Nc1nnc(C)s1 | -4 | 21% | -298* | 0%
O=c1c2ccccc2[nH]c(=S)n1CCCN1CCN(c2ccccc2F)CC1 | 13 | 3% | -70* | -4%
O=C(COC(=O)c1ccc(Cl)nc1)c1ccc2c(c1)OCCO2 | 13 | -2% | -107* | 0%
CC(C)NC(=O)CN1CCN(C(=O)c2ccc3oc(CCCc4ccccc4)nc3c2)CC1 | -5 | 2% | 5 | nt
O=S(=O)(c1ccc(Cl)cc1)N1CCC(n2cnc3cc(C(F)(F)F)ccc32)CC1 | -83* | nt | -41 | -4%
COc1cccc(-c2cc(C(=O)N3CCc4ccccc4C3)[nH]n2)c1 | 9 | 4% | -302* | -4%
O=[N+]([O-])c1ccccc1S(=O)(=O)N/C(=N/S(=O)(=O)c1ccccc1)c1ccccc1 | 13 | 1% | 3 | -2%
CCOC(=O)C1CCCN(C(=O)C2CCN(C(=O)Nc3ccccc3)CC2)C1 (stereo not drawn) | -7 | -1% | 0 | -1%
O=C(N/N=C/c1cccc([N+](=O)[O-])c1)c1cnccn1 | 9 | -2% | 3 | -1%
C[C@@](Cc1ccccc1)(C(=O)O)N1C(=O)c2ccc(C(=O)O)cc2C1=O | nt | -1% | nt | nt
Cc1ccc(Cc2c(-c3ccc(F)cc3)nc3cc(C)ccn23)cc1 | -23 | nt | -2 | nt
O=C(O)c1cccc(S(=O)(=O)NCC2COc3ccccc3O2)c1 (stereo not drawn) | 3 | 0% | 1 | -1%
Cc1c(NC(=O)C(C)OC(=O)CCc2c[nH]c3ccccc23)c(=O)n(-c2ccccc2)n1C (stereo not drawn) | 0 | -10% | -7 | -7%
COc1cc(Br)cc(CN2CCN(C/C=C/c3ccccc3)CC2)c1O | -71* | -2% | -24 | -7%
Cc1ccc(NC(=O)C(c2ccccc2)c2ccccc2)c(O)c1 | -6 | 1% | -1 | -12%
CCN1CCN(c2ccc(S(=O)(=O)N3CCCCC3)cc2NC(=O)/C=C/c2ccc(F)cc2)CC1 | -13 | -1% | 12 | -4%
C=CCN(C(=O)CSc1nc2ccsc2c(=O)n1Cc1ccccn1)c1ccccc1 | -91* | -3% | -9 | -3%
O=C(CSc1ccc(S(=O)(=O)N2CCCC2)cn1)Nc1ccc([N+](=O)[O-])cc1C(F)(F)F | -44 | nt | 0 | -4%
Cc1cc2nc(C3CCN(CC4COc5ccccc5O4)CC3)[nH]c2cc1C (stereo not drawn) | -79* | -1% | -73* | -11%
COc1ccc(S(=O)(=O)N(CC(=O)N/N=C/c2cccs2)c2cc(C)cc(C)c2)cc1OC | -95* | 2% | 1 | -9%
CCOc1cc(S(=O)(=O)N2CC=C(c3ccc(F)cc3)CC2)c(OCC)cc1-n1cnnn1 | -82* | -4% | -102* | -7%
CSCCC(NC(=O)c1ccc(Cl)c([N+](=O)[O-])c1)C(=O)N1CCN(C/C=C/c2ccccc2)CC1 (stereo not drawn) | -97* | 14% | -42 | -1%
Cc1cc(S(=O)(=O)N2CCC(N3CCCCC3)CC2)ccc1-n1cnnn1 | 3 | 2% | 29 | -4%
SMILES | KCNH2 3.1 inh | Tb PFK inh | KCNH2 WT inh | TSG101-PTAP inh
O=C(CSc1nc2ccccc2c(=O)n1Cc1ccco1)N1CCN(c2ccccc2)CC1 | -107* | -7% | -104* | -4%
CCCCN(C)CC(O)Cn1cc(/C=C/C(=O)c2ccc(C)cc2)c2ccccc21 (stereo not drawn) | -21 | 4% | 28 | -3%
CCCCNc1c(-c2ccc(OC)c(SC(C)CC)c2)nc2cc(C)ccn12 (stereo not drawn) | -82* | 3% | 3 | -2%
CCCOc1ccc(C2NC(=S)NC(C)=C2C(=O)c2ccccc2)cc1OC (stereo not drawn) | -112* | -6% | -6 | -3%
CN(c1ccccc1)S(=O)(=O)c1ccc(C(=O)NCC(c2ccco2)N2CCCCC2)cc1 (stereo not drawn) | 11 | -1% | 5 | -4%
COC(=O)[C@H]1[C@H]2C[C@@H]3c4[nH]c5cc(OC)ccc5c4CCN3C[C@H]2C[C@@H](OC(=O)c2ccc(N)cc2)[C@@H]1OC | -8 | 3% | -6 | 3%
Cc1ccc(S(=O)(=O)N(C)C[C@@H]2Oc3ncc(Br)cc3C(=O)N([C@H](C)CO)C[C@@H]2C)cc1 | 9 | nt | -15 | nt
CCOc1ccc(CN(C)CC(=O)NCc2ccccc2Cl)cc1 | 8 | 4% | -85* | -2%
COCCNC(=O)c1ccc(N2CC3CC(C2)c2cccc(=O)n2C3)c(NC(=O)c2ccc(F)cc2)c1 (stereo not drawn) | 11 | -1% | 2 | -8%
CCOc1ccccc1CN1CCC(CO)(CCOc2ccccc2)CC1 | -50 | -11% | 41 | 1%
OC1(c2ccc(Cl)cc2)CCN(Cc2cn[nH]c2-c2ccc(F)cc2)CC1 | -88* | 0% | -6 | 2%
CN1C(C(=O)NCCc2cccs2)CC2Cn3c(nc4cc(Cl)c(Cl)cc43)C21 (stereo not drawn) | -10 | -16% | 8 | -1%
O=C(NN=C1CCCC1)c1ccn[nH]1 | -200* | 5% | -136* | -2%
COc1ccc(N2CCN(CCCNC(=O)c3ccc(CS(=O)(=O)c4ccc(Cl)cc4)o3)CC2)cc1 | -99* | -1% | -21 | -7%
O=C(N/N=C/c1cc([N+](=O)[O-])ccc1Cl)c1cnccn1 | -188* | -1% | -144* | -1%
O=c1[nH][nH]c(-c2ccccc2)c1C=Nc1ccc(OC(F)(F)F)cc1 | -7 | 1% | 1 | 0%
Cc1ccc(CN2CC(C(=O)N3CCN(c4ccccc4Cl)CC3)CC2=O)cc1 (stereo not drawn) | -9 | -5% | 6 | -4%
Cc1ccc(NC(=O)CSCC(=O)Nc2nnc(C)s2)cc1 | 25 | -2% | 0 | -1%
CCCN1C(=O)/C(=C/C=C2\N(CC)c3ccccc3C2(C)C)SC1=S | -5 | 3% | -91* | ?
Cn1nnnc1SC(C(=O)Nc1ccc(F)cc1)c1ccccc1 (stereo not drawn) | 15 | -2% | -1 | -1%
Cn1c2c(c(=O)n(C)c1=O)C(c1ccccc1F)C(C#N)=C(N)O2 (stereo not drawn) | 1 | -10% | 7 | -3%
O=C(NC1CCCCC1)C(c1ccc(F)cc1)N(CCCN1CCOCC1)C(=O)c1ccc(CN2CCOCC2)o1 (stereo not drawn) | 2 | -6% | -8 | 0%
O=C(OCC(O)C(O)C(O)C(SCc1ccccc1)SCc1ccccc1)c1ccccc1 (stereo not drawn) | -21 | nt | -4 | -3%
